TDP1 cell CPT = growth inhibition of DT40 Tdp1-/-;hTDP1 cells with camptothecin (screen for TDP1 inhibitors); chicken DT40 Tdp1-/-;hTDP1 cells + 20 nM CPT, ATP luminescence, 48 h; Potency, µM (titrated, usually from 46.2 µM), hits mostly inhibitors; 420,000 compounds, 12% hits; AID 686979; note: nearly all actives have a fitted effect of over 55% in size
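Cell growth measured by CellTiter-Glo luminescence after a minimum 48 h, 37 C compound exposure with 20 nM CPT in Tdp1-knockout DT40 cells stably expressing hTDP1, seeded 400/well; qHTS titration format.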
IL1B secr inh = inflammasome signaling inhibition, IL-1 beta readout; THP-1 LPS/ATP IL-1B secretion, AlphaLISA, 16 h; stronger effect = lower value; activity change, % at 57.5 µM; 360,000 compounds, 4.7% hits; in the data active = activity change below about -50%; inconclusive = mostly about -30% to -49%
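Secreted IL-1B measured by AlphaLISA bead assay after 16 h compound exposure of THP-1 cells; compounds (final up to 57.5 uM) added 1 h before LPS (250 ng/mL) and ATP (1.25 mM) stimulation; lower signal means less secretion.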
HT1080 IDH1KD tx = toxicity to HT-1080 IDH1 knockdown cells (counter line). AID 686971. Potency, µM (highest dose often 46.1 µM), actives largely listed as cytotoxic. 360,000 compounds, 2% hits. HT-1080 IDH1 knockdown viability, ATP luminescence, 48 h
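After a 2 h attachment period, IDH1KD HT-1080 cells took pin-transferred compound for 48 h at 37 °C; ATP-based luminescence after 10 min room-temperature reagent incubation reported viability.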
HT1080NT lethal = kills 2HG-producing HT-1080-NT fibrosarcoma cells; HT-1080-NT fibrosarcoma viability, CellTiter-Glo ATP luminescence, 48 h; Potency, µM (top dose mostly 46.1 µM), actives largely listed as cytotoxic; 360,000 compounds, 1.6% hits;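 note: NT is the 2HG producing partner of a matched IDH1 knockdown line; nearly all actives have a fitted effect of over 55% in size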
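HT-1080-NT; 750 cells/well; 5% FBS RPMI; 48 h compound, 37 degrees C; CellTiter-Glo luminescence; curve fitting and curve-class assignment.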
TDP1 cell noCPT = qHTS for Inhibitors of human tyrosyl-DNA phosphodiesterase 1 (TDP1): qHTS in cells in absence of CPT | DT40 Tdp1-/- hTDP1 cells, no CPT, ATP luminescence, 48 h | 420,000 compounds, 15% hits | Potency, µM (titrated, usually from 46.2 µM), hits mostly inhibitors; note: nearly all actives have a fitted effect of over 55% in size
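DT40 Tdp1-/-;hTDP1 cells, no CPT (DMSO vehicle only), 400 cells/well; compounds pin-transferred; ≥48 hr, 37 °C; CellTiter-Glo 30 min RT dark, luminescence read.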
12-LOX inh = ALOX12 (human) lipoxygenase inhibition; 580,000 compounds, 1.1% hits; Potency, µM (titrated, usually from 108 µM), usual class: inhibitors; purified 12hLO, xylenol orange hydroperoxide absorbance; P18054
Target sequence (P18054 whole entry, looked up): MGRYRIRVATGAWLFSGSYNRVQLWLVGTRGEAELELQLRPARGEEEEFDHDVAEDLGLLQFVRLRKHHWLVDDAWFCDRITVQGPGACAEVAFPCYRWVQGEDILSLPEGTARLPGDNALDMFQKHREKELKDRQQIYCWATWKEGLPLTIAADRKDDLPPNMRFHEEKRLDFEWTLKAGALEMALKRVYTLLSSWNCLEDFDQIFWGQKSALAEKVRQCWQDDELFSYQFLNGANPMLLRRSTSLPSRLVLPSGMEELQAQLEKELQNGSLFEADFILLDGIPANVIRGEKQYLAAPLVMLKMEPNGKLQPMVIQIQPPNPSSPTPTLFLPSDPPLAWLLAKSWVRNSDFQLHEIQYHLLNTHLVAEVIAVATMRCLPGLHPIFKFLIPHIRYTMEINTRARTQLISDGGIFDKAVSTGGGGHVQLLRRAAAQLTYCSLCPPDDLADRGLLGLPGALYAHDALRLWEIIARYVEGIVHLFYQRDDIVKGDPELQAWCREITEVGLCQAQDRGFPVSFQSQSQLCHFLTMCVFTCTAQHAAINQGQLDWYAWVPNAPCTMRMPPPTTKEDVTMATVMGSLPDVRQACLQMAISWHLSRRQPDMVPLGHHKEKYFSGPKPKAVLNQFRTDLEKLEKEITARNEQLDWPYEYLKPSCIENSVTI
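Hydroperoxide product was detected by ferrous iron/xylenol orange as the 573 to 405 nm absorbance ratio. Arachidonic acid at 40 uM (final) was turned over for 30 min at room temperature by 150 nM human 12hLO, pH 7.0 Hepes buffer, after 15 min compound preincubation.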
Hits are given with their value; . = inactive; ? = inconclusive; / = no result shown; [ ] = dose if it differs, or a comment. Only a selection was taken, and hits are over-represented in it overall. Unless noted, calls come from the whole dose curve; as a rule, active = well fitted curve in the direction sought with a large enough effect; inconclusive = small, poorly fitted or top-dose-only effect, or another doubt; inactive = no such curve, though single readings can be large; an effect the other way counts as inactive or inconclusive.

SMILES	TDP1 cell CPT	IL1B secr inh	HT1080 IDH1KD tx	HT1080NT lethal	TDP1 cell noCPT	12-LOX inh
O=C(COc1ncnc2ccc(Br)cc12)Nc1ccc(F)cc1F	/	/	/	/	/	.
CC(=O)c1cccc(Nc2cc(C)nc3c(C)cccc23)c1	.	-75	.	.	?	.
COc1cccc(/C(C)=N/Nc2ccc(S(=O)(=O)N3CCCCC3)cn2)c1	?	.	.	.	2.9µM	.
CCOc1ccc(NS(=O)(=O)c2ccc3[nH]cc(C(=O)NC(C)CC)c(=O)c3c2)cc1 (stereo not drawn)	?	.	.	.	21µM	.
CCOC(=O)c1cnc2sc3c(n2c1=O)CCCC3	25.9µM	.	.	.	14.6µM	.
O=[N+]([O-])c1cc(/C=N/Nc2nc3ccccc3[nH]2)c(O)cc1O	4.6µM	.	7.3µM	?	4.6µM	?
O=[N+]([O-])c1cc(C=Nc2ccc3ccccc3c2)ccc1Br	2.6µM	.	.	.	2.9µM	.
CN(C)S(=O)(=O)c1cccc(C(=O)N=C2N=C3C=CC(Cl)=CN3Cc3ccccc32)c1	?	.	.	.	16µM	.
CCOc1ccc(CCN2C(=O)C(=O)N([C@@H](CC(C)C)CN3CCC[C@H]3CN3C(=O)C(=O)NC[C@@H]3Cc3ccc(O)cc3)C[C@@H]2Cc2ccccc2)cc1	?	.	?	.	16.4µM	.
COC(=O)[C@]12CCCCC=C1N(CCc1ccc(OC)c(OC)c1)C(=O)[C@H](CC(=O)NCc1ccc(C)o1)C2	16µM	.	.	.	?	.
O=C(CN1CCN(C(=O)C2CCN(C(=O)/C=C/c3ccccc3)CC2)CC1)Nc1ccc(F)cc1	?	-83.4	.	.	?	.
CCc1ccc(C(NS(=O)(=O)c2cccs2)c2cccs2)cc1 (stereo not drawn)	/	/	/	/	/	.
CC1CCC2(CCc3cc4c5c(c(=O)oc4cc3O2)CCCC5)CC1 (stereo not drawn)	/	/	/	/	/	.
Cn1c(=O)c2c(nc(N3CCN(c4ccc([N+](=O)[O-])cc4)CC3)n2C)n(C)c1=O	.	.	.	.	18µM	.
CCCn1c(=N)n(CC(=O)OCC)c2ccccc21	.	.	.	.	.	.
Cn1c(N)c(C(=O)Nc2ccc(-c3ccccc3)cc2)sc1=S	23.1µM	.	.	.	20.6µM	.
Cc1ccc2c(c1)[C@@H]1[C@H](CO2)[C@H](c2ccccc2)[C@@]2(C)C(=O)N[C@H](C)C(=O)N12	.	.	.	.	.	.
O=C1CCCC/C=C\C[C@H](CC(=O)N(CCO)Cc2ccccc2)C(=O)N[C@@H](c2ccccc2)CO1	?	.	.	.	.	.
Cc1noc2ncnc(N3CCCCC3)c12	.	.	.	.	?	.
N#C/C(=C\c1c(Oc2ccc(Cl)cc2)nc2ccccn2c1=O)C(=O)NC1CCS(=O)(=O)C1 (stereo not drawn)	.	-100.2	?	.	?	.
Cc1cc(Br)cc(C)c1NC(=O)c1sc2ncn(Cc3cccc(F)c3)c(=O)c2c1C	16µM	/	/	/	18µM	?
COc1cccc(N2CCN(C(=O)c3cnn(-c4cccc(F)c4)c3-n3cccc3)CC2)c1	/	/	/	/	/	.
CCn1c(=NC(=O)CS(=O)(=O)c2ccccc2)sc2cccc(OC)c21	?	-59.1	.	.	13µM	?
COc1ccc2[nH]cc(C(C(=O)O)N3CCN(C(=O)OC(C)(C)C)CC3)c2c1 (stereo not drawn)	/	/	/	/	/	.
COc1cc(-c2cc(NC=O)c3ncc(-c4ccccc4)n3c2)cc(OC)c1OC	?	/	?	?	?	.
SMILES	TDP1 cell CPT	IL1B secr inh	HT1080 IDH1KD tx	HT1080NT lethal	TDP1 cell noCPT	12-LOX inh
O=C(Nc1nnc(C2=COCCO2)o1)c1ccc(S(=O)(=O)N2CCCC2)cc1	?	.	.	.	?	.
Cc1ccc2[nH]c(=O)c(CN(Cc3cccnc3)C(=O)c3ccncc3)cc2c1	?	.	?	?	21µM	.
[O-]/C(=C(\C(=S)Nc1cccc2ccccc12)[n+]1ccccc1)c1ccc2c(c1)OCCO2	?	.	.	?	.	?
CCOc1ccccc1NC(c1nnc(-c2ccccc2)o1)c1ccc(F)cc1Cl (stereo not drawn)	?	/	/	/	21µM	.
CC1=NN(c2ccc(Cl)cc2)C(=O)/C1=C\c1cccn1-c1ccc(S(N)(=O)=O)cc1	?	?	?	?	15µM	.
CN(C)c1ccc(-c2cccc3nccn23)cc1	?	.	?	.	14.6µM	.
CC(C)Cc1ccc(S(=O)(=O)NCc2nc3cccnc3n2Cc2ccccc2)cc1	?	/	/	/	18µM	.
CCCN(CCC)S(=O)(=O)c1ccc(C(=O)Nc2nc3c(s2)CCc2ccccc2-3)cc1	16µM	.	?	18µM	15µM	.
COc1ccc(-c2c(-c3cc(OC)cc(OC)c3)n(C)c3ccc(-c4ccc5c(c4)OCCO5)cc23)cc1	.	.	.	.	?	.
O=C(Nc1ccc(F)cc1)c1cccn1-c1nnc(N2CCCCC2)s1	?	/	/	/	?	.
O=C(N[C@@H]1C/C=C\C[C@@H](CC(=O)N(CCO)Cc2ccccc2)C(=O)NCCOC1=O)OCC1c2ccccc2-c2ccccc21	16.4µM	.	.	.	9.2µM	/
O=C(CSc1ncc(-c2ccc(Br)cc2)o1)NC1CCCCC1	/	/	/	/	/	.
CCN1C(=O)[C@H]2[C@@H](c3ccc(-c4ccc(Cl)c(Cl)c4)cc3)N[C@@](Cc3ccccc3)(C(=O)OC)[C@H]2C1=O	23µM	.	.	.	15µM	?
Cc1ccc(CSC2=Nc3ccccc3C3=NC(CCC(=O)NC4CCCCC4)C(=O)N23)cc1 (stereo not drawn)	23µM	/	/	/	?	?
Cc1cc(C)c(S(=O)(=O)N2CCN(C(=O)C3COc4ccccc4O3)CC2)c(C)c1 (stereo not drawn)	13µM	.	.	.	9.2µM	.
Cc1csc(/C(C#N)=N/O)n1	.	.	.	.	.	.
Cc1cccc2c(=O)cc(C(=O)N3CCOC34CCN(C)CC4)oc12	/	/	/	/	/	.
Oc1ccc(Nc2ccnc(N3CC4CCC(C3)N4CC(F)(F)F)n2)cc1	/	/	/	/	/	.[6.33 µM]
COc1ccc(C(=O)N2CCC(c3ccncc3)CC2)cc1OC	.	/	/	/	.	.
COCC(=O)N[C@@H]1CN(Cc2cccc(OC)c2OC)C[C@H]1CO	/	/	/	/	/	.
CNC(=O)CNC(=O)c1ccc(F)cc1Br	/	/	/	/	/	.
Cc1ccc(Cl)cc1NC(=O)Nc1cccs1	.	.	.	.	21µM	.
COc1ccccc1Cn1cc(C(=O)c2ccccc2)c(=O)c2cc(OC)c(OC)cc21	?	/	/	/	?	.
Cc1nc2cc(-c3cccc(F)c3)nn2c(C)c1CCC(=O)NC(C)CCc1ccco1 (stereo not drawn)	?	.	.	.	?	/
COc1ccc(NC(=O)c2cc3c(Cl)nc4ccccc4c3s2)c(OC)c1	?	.	.	.	?	.
O=C(c1ccco1)N1CCN(c2nc3ccc(Cl)cc3s2)CC1	?	/	/	/	23µM	?
CC(=O)C1C(C)CC2C3CCC4CC(=O)CCC4(C)C3CCC21C (stereo not drawn)	?	.	.	.	21µM	.
